# Key:
# [1] = molecular target: T1, Serine/threonine-protein kinase TBK1 (Homo sapiens) (UniProt Q9UHD2); conditions: at 10 µM
# T1 sequence (whole entry): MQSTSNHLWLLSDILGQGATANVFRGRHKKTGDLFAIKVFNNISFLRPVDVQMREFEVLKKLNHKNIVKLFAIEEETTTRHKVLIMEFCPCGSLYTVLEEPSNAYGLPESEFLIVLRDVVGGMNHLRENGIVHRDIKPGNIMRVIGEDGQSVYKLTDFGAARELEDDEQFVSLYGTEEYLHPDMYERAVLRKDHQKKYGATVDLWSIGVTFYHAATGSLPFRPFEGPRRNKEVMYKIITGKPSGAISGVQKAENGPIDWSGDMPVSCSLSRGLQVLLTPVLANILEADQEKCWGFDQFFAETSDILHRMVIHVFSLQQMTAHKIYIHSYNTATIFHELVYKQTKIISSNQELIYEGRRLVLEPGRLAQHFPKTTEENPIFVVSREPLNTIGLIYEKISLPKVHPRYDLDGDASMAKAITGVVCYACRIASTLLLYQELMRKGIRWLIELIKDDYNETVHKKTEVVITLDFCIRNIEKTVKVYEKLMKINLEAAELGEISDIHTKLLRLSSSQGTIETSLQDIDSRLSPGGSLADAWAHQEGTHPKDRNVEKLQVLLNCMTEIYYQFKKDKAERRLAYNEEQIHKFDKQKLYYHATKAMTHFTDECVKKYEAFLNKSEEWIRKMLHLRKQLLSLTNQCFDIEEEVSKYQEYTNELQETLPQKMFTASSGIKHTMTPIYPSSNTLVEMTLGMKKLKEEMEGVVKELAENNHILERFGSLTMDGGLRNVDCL
# [2] = molecular target: T2, TGF-beta receptor type-1 (Homo sapiens) (UniProt P36897); conditions: at 1 µM
# T2 sequence (whole entry): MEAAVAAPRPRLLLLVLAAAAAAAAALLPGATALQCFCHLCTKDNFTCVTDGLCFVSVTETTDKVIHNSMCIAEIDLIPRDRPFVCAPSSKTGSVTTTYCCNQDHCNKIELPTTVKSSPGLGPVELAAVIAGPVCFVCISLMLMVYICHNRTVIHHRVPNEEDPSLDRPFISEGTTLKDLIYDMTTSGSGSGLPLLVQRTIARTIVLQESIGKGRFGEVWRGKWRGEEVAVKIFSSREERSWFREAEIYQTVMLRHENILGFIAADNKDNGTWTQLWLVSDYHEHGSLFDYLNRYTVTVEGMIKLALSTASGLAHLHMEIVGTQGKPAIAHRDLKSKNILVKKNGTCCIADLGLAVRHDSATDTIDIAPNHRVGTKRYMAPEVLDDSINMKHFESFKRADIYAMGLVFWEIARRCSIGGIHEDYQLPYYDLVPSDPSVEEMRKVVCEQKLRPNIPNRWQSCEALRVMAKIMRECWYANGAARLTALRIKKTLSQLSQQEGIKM
# [3] = molecular target: T2, TGF-beta receptor type-1 (Homo sapiens); conditions: at 10 µM
# [4] = molecular target: Insulin-like growth factor 1 receptor (Homo sapiens) (UniProt P08069); conditions: at 1 µM
# Chain of Insulin-like growth factor 1 receptor (Homo sapiens) (P08069 31-736 limits assumed): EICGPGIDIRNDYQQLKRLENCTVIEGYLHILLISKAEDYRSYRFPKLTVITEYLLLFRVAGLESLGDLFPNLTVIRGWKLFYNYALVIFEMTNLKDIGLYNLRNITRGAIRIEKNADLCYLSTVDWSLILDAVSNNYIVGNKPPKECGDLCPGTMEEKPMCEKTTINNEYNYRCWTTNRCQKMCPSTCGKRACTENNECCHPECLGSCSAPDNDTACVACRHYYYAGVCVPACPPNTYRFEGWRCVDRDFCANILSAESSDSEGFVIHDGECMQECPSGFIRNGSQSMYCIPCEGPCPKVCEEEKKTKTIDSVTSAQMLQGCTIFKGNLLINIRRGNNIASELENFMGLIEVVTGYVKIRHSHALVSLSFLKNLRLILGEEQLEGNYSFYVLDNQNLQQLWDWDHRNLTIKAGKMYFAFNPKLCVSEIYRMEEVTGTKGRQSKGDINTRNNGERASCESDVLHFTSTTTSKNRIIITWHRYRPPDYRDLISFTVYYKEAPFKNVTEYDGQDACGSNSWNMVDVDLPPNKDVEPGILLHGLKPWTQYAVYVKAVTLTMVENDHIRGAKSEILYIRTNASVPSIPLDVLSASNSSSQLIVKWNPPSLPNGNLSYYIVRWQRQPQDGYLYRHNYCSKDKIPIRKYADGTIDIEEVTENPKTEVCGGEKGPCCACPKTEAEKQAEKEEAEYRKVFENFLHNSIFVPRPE
# Chain of Insulin-like growth factor 1 receptor (Homo sapiens) (P08069 741-1367 limits assumed): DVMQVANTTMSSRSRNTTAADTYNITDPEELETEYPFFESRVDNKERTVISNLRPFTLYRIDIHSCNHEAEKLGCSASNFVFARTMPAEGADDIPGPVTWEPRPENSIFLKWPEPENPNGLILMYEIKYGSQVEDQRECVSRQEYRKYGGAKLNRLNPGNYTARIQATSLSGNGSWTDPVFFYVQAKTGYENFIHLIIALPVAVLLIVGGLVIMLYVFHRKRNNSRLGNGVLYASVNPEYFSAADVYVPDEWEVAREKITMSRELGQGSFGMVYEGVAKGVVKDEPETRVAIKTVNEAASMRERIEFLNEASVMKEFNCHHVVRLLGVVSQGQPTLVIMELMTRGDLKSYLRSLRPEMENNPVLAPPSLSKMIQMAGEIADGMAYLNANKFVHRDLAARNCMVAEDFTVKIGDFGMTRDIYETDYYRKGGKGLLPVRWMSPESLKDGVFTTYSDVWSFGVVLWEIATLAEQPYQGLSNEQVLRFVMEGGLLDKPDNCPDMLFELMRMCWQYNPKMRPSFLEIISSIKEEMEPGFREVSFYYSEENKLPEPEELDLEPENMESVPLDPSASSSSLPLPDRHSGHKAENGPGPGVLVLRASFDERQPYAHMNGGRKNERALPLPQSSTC
# [5] = molecular target: Insulin-like growth factor 1 receptor (Homo sapiens) (UniProt P08069); conditions: at 10 µM
# [6] = molecular target: T3, Inhibitor of nuclear factor kappa-B kinase subunit alpha (Homo sapiens) (UniProt O15111); conditions: at 1 µM
# T3 sequence (whole entry): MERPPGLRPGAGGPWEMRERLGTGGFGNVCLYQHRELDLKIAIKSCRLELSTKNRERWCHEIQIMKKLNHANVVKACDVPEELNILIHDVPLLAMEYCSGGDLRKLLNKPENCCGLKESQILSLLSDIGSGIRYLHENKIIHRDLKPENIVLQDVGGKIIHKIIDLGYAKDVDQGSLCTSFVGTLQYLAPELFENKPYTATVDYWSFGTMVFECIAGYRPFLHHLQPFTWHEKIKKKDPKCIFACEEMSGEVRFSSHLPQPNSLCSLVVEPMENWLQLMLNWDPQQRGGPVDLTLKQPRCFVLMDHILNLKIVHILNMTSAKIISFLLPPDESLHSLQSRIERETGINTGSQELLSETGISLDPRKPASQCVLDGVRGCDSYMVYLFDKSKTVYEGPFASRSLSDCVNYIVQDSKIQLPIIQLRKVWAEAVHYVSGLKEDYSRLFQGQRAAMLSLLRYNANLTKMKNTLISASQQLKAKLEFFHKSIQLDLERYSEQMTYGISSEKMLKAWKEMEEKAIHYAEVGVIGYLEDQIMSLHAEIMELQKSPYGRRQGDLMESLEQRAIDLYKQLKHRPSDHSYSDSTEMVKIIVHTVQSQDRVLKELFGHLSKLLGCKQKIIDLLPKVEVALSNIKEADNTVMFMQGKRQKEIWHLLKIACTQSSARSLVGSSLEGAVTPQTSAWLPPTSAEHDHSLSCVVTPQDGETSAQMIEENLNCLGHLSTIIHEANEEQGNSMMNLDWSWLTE
# [7] = molecular target: T3, Inhibitor of nuclear factor kappa-B kinase subunit alpha (Homo sapiens); conditions: at 10 µM
# [8] = molecular target: T4, Inhibitor of nuclear factor kappa-B kinase subunit beta (Homo sapiens) (UniProt O14920); conditions: at 1 µM
# T4 sequence (whole entry): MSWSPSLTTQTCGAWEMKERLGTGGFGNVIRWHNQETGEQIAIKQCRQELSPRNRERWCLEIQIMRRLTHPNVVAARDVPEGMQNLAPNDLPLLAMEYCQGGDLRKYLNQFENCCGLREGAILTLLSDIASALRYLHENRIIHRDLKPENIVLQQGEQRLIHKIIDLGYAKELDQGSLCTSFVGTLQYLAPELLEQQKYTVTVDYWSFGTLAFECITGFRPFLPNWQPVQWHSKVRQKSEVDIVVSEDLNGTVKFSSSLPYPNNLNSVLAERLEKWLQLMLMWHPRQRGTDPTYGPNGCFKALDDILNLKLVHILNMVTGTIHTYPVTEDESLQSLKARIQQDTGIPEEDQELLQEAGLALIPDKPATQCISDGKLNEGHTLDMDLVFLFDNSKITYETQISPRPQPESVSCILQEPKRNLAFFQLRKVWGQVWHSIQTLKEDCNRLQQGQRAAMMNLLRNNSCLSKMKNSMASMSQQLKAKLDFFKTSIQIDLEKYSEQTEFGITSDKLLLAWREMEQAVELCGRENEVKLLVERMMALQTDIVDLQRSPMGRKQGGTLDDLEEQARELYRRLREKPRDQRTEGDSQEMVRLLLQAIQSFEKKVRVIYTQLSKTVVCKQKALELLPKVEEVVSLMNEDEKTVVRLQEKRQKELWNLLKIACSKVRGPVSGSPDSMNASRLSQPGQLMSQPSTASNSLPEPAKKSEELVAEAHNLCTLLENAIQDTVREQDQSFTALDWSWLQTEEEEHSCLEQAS
# [9] = molecular target: T4, Inhibitor of nuclear factor kappa-B kinase subunit beta (Homo sapiens); conditions: at 10 µM
# [10] = molecular target: Insulin receptor (Homo sapiens) (UniProt P06213); conditions: at 1 µM
# Chain of Insulin receptor (Homo sapiens) (P06213 28-758 limits assumed): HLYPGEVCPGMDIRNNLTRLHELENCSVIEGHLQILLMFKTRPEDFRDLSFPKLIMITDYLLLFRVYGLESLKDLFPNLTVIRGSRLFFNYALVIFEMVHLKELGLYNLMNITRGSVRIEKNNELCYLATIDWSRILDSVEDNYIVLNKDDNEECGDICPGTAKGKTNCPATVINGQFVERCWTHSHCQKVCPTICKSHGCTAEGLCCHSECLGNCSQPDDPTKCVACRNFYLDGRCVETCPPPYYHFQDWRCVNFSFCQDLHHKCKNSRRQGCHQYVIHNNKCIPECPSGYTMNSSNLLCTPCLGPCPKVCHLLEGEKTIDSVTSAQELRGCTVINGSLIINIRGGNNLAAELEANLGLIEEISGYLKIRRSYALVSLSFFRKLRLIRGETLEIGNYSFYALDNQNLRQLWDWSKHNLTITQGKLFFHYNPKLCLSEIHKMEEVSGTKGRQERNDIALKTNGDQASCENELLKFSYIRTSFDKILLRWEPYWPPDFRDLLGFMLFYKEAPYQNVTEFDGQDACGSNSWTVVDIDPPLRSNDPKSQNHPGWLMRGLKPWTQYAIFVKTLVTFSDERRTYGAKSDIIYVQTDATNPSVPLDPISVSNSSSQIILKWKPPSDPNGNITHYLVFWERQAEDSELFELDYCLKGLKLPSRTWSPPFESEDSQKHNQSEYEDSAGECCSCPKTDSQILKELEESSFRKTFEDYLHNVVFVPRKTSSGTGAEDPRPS
# Chain of Insulin receptor (Homo sapiens) (P06213 763-1382 limits assumed): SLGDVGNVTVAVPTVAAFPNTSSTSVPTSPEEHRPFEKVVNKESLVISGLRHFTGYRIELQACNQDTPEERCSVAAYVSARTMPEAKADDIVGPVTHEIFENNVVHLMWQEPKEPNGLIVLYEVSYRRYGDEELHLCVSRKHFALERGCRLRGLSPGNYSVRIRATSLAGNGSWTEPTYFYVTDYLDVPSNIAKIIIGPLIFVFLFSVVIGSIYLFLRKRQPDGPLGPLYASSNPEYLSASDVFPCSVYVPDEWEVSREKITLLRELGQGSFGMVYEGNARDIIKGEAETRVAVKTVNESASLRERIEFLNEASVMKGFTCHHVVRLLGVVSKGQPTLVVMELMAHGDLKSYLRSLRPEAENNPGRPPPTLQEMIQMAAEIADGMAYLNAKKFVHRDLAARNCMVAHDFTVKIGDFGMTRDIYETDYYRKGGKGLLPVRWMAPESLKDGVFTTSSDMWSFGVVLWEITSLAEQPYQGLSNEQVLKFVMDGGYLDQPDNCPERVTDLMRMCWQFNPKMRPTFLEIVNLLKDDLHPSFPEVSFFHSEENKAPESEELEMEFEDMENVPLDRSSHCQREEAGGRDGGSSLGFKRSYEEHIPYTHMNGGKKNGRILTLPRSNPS
Compound,residual activity [1],residual activity [2],residual activity [3],residual activity [4],residual activity [5],residual activity [6],residual activity [7],residual activity [8],residual activity [9],residual activity [10]
CCOc1cc2ncnc(Nc3cccc(Br)c3)c2cc1OCC,33%,89%,81%,104%,100%,108%,108%,97%,82%,104%
COc1cc2ncnc(Nc3ccc(Oc4ccccc4)cc3)c2cc1OC,57%,99%,98%,110%,89%,117%,101%,103%,122%,110%
Cn1nc2c3c(cccc31)C(=O)c1ccccc1-2,55%,85%,76%,89%,99%,110%,82%,100%,87%,94%
CC[n+]1c(/C=C/N(C)c2ccccc2)n(-c2ccccc2)c2ccc(-c3nc4ccccc4s3)cc21,68%,80%,102%,97%,86%,92%,93%,105%,102%,107%
O=C1NC(=O)/C(=C/c2ccc3c(c2)OC(F)(F)O3)S1,67%,95%,89%,113%,102%,112%,107%,111%,92%,111%
Cn1cc(/C=C2\C(=O)Nc3ccc(S(N)(=O)=O)cc32)c2ccccc21,10%,100%,96%,81%,86%,100%,92%,87%,78%,91%
NC(=O)c1ccc2[nH]c(-c3ccc(Oc4ccc(Cl)cc4)cc3)nc2c1,60%,84%,85%,89%,85%,123%,137%,108%,106%,102%
Cc1cc2ncc(-c3ccccc3)nc2cc1C,73%,100%,91%,99%,101%,105%,109%,101%,99%,
Nc1n[nH]c2nnc(-c3c(-c4ccccc4)nn4ccccc34)cc12,67%,88%,83%,82%,76%,115%,107%,102%,102%,70%
Cc1ccc(NC2=CC(=O)c3sc(C)nc3C2=O)cc1,74%,90%,83%,95%,92%,107%,103%,106%,98%,95%
COc1cc2ncnc(Nc3ccc(O)c(Br)c3)c2cc1OC,15%,79%,71%,87%,81%,97%,72%,97%,82%,114%
Nc1nc(Nc2ccc(S(N)(=O)=O)cc2)nn1C(=S)Nc1c(F)cccc1F,-2%,13%,2%,74%,83%,10%,1%,33%,6%,
CC#CC(=O)Nc1cc2c(Nc3ccc(F)c(Cl)c3)ncnc2cn1,72%,74%,89%,98%,93%,97%,95%,96%,96%,101%
C[C@@H](N)[C@H]1CC[C@H](C(=O)Nc2ccncc2)CC1,99%,113%,105%,115%,105%,136%,64%,87%,77%,100%
Oc1ccc(-c2nc(-c3ccc(F)cc3)c(-c3ccncc3)[nH]2)cc1,85%,100%,40%,122%,123%,90%,59%,120%,91%,136%
CO[C@H]1[C@@H](OC)C[C@H](C)[C@@H](OC)C2=CC(=O)C=C(NC(=O)/C(C)=C/C=C/[C@H](OC)[C@@H](OC(N)=O)/C(C)=C/[C@@H]1C)C2=O,69%,99%,89%,106%,96%,85%,113%,111%,107%,109%

Compound,residual activity [1],residual activity [2],residual activity [3],residual activity [4],residual activity [5],residual activity [6],residual activity [7],residual activity [8],residual activity [9],residual activity [10]
Cc1nc2cc3nc(-c4cccs4)cnc3cc2n1C,87%,98%,118%,115%,106%,125%,106%,106%,106%,117%
O=c1c2ccccc2[nH]c(=S)n1CCN1CCC(=C(c2ccc(F)cc2)c2ccc(F)cc2)CC1,68%,95%,80%,112%,93%,87%,128%,114%,105%,109%
N#C/C(=C(\N)Sc1ccc(N)cc1)c1ccccc1C(F)(F)F,16%,101%,95%,103%,102%,101%,121%,106%,109%,113%
CCN(CC)CCCCN1c2ccccc2Oc2ccc(Cl)cc21,82%,84%,105%,107%,104%,97%,102%,112%,105%,114%
O=C1c2ccccc2-[n+]2ccc3c([nH]c4ccccc43)c21,53%,81%,78%,86%,92%,108%,108%,113%,97%,84%
Ic1cccc(CSc2nnc(-c3ccncc3)o2)c1,6%,82%,79%,79%,95%,80%,72%,87%,79%,93%
COc1cccc(-c2cc(=O)c3ccccc3o2)c1N,95%,104%,93%,93%,97%,105%,97%,125%,109%,109%
COc1ccc(OC)c2c(=S)c3ccccc3[nH]c12,67%,101%,81%,98%,101%,99%,102%,95%,95%,99%
Cc1cccc(-c2[nH]c(C(C)(C)C)nc2-c2ccc3c(c2)OCO3)n1,72%,10%,0%,106%,96%,,,,,
Oc1n[nH]c2nnc(-c3c(-c4ccccc4)nn4ccccc34)cc12,60%,84%,74%,84%,91%,102%,92%,97%,93%,47%
c1ccc2c(-c3ccncc3)c[nH]c2c1,51%,87%,88%,88%,79%,97%,69%,105%,73%,110%
Cc1cc(Nc2nc(-c3ccccc3)nc3ccccc23)n[nH]1,0%,96%,78%,20%,1%,102%,72%,78%,51%,16%
CC(C)n1cnc2c(NCc3ccccc3)nc(NCCCO)nc21,66%,93%,81%,90%,87%,116%,104%,110%,94%,91%
O=C1Nc2cc(Br)ccc2/C1=C1/Nc2ccccc2/C1=N\O,15%,88%,77%,99%,101%,105%,100%,101%,85%,75%
CC(C)n1cnc2/c(=N/c3cccc(Cl)c3)nc(NCCO)[nH]c21,33%,79%,85%,72%,31%,114%,98%,102%,85%,83%
Cc1nc(-c2ccccc2)c(-c2ccncc2)o1,88%,116%,100%,107%,116%,109%,101%,109%,82%,117%
